FBA Mtb inh – Mtb fructose-bisphosphate aldolase inhibition; P9WQA3; purified M. tuberculosis FBA, fluorescence read-out; inhibition, % at 1 µM; 2.3% of 360,000 active; AID 588726;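 further: 0% = vehicle and 100% = reference inhibitor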
Target sequence (P9WQA3 whole entry, looked up): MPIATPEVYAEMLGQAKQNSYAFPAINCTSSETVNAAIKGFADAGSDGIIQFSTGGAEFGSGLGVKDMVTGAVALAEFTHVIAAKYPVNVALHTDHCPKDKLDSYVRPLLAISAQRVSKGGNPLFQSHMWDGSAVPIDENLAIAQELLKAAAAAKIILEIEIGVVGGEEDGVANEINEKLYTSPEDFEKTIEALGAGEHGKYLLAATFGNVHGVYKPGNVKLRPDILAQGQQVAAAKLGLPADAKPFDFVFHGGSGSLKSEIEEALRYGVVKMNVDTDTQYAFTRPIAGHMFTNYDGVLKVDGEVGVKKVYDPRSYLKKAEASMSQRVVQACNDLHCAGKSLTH
FadD28 FP inh – blocks FadD28 binding to the bisubstrate probe; fluorescence polarization; inhibition, % at 12.5 µM; 0.22% of 360,000 active; AID 588549; in the data active means inhibition above about 8.5%, passing the limit was not always enough
GDH-TPI counter-1 – counter-screen for M. tuberculosis FBA inhibitors: GDH-TPI coupled enzymes; GDH-TPI coupled enzyme counterscreen, NADH absorbance; inhibition, % at 4.8 µM; 1.2% of 360,000 active; AID 588335; in the data active means inhibition above about 30%;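 further: 0% = DMSO wells and 100% = wells lacking the enzyme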
UGM FP inh – Mtb UDP-galactopyranose mutase inhibition; inhibition, % at 10 µM; 0.06% of 320,000 active; P9WIQ1; purified UGM, fluorescence polarization probe displacement; AID 504406; in the data active means inhibition above about 10%, passing the limit was not always enough
Rv3671c inh – inhibitors of M. tuberculosis serine protease Rv3671c. P9WHR9. inhibition, % at 5.96 µM. 0.048% of 320,000 active; in the data active means inhibition above about 38%;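 further: extracellular domain of Rv3671c used as enzyme; 0% = enzyme with DMSO and 100% = no enzyme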
Mtb bLac sens – beta-lactam sensitization of Mtb H37Rv; M. tuberculosis H37Rv growth with meropenem, percent inhibition; inhibition, % at 25 µM; 0.27% of 330,000 active; call rule not given here;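 further: growth measured after seven days incubation then overnight dye step; 0% = bacteria only wells and 100% = bacteria with antibiotic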
Mtb FBA inh conf – Mtb FBA inhibition, confirmed; shares compounds with FBA Mtb inh; inhibition, % at 1 µM; 78% of 5,600 active; purified M. tuberculosis FBA, fluorescence read-out;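 further: 0% = vehicle wells and 100% = reference inhibitor wells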
GDH-TPI counter-2 – inhibits GDH-TPI coupling enzymes, flagging Mtb FBA hits; shares compounds with FBA Mtb inh; 81% of 5,600 active; GDH-TPI coupled enzyme counterscreen, fluorescence; inhibition, % at 1 µM; in the data active means inhibition above about 10%
The depositor's hits bear a star; . = no result shown. Rows were chosen to be rich in hits. Some 3.7% of all compounds tested hit in one or more screens of this group. Unless noted, no stated cut-off is given here; in the data, active means inhibition above about 27%; inactive means the rest.

SMILES	FBA Mtb inh	FadD28 FP inh	GDH-TPI counter-1	UGM FP inh	Rv3671c inh	Mtb bLac sens	Mtb FBA inh conf	GDH-TPI counter-2
Nc1cc(S(=O)(=O)C(F)(F)F)ccc1C(=O)O	1	-1	14	0	-4	-13	.	.
O=[N+]([O-])c1ccc(Cl)cc1NCc1cccnc1	-4	0	-12	0	-2	-5	.	.
CCCn1c(=O)c2c(C(=O)OCC)cc(-c3ccco3)nc2n(CCC)c1=O	41*	1	6	.	.	.	166*	124*
Cc1c(CCC(=O)N2CCC[C@H]2C(=O)O)c(=O)oc2c(C)c3oc4c(c3cc12)CCCC4	26	-6	27	-2	-6	11	.	.
CC(C)(C)C(=O)c1sc2nc(-c3cccs3)cc(C(F)(F)F)c2c1N	30*	-2	-1	4	11	-11	49*	47*
CCc1nc2c(OCC(=O)C(C)(C)C)cccn2c1N(C=O)CC(=O)N(C)C	0	-3	-2	.	.	.	.	.
NC(=O)C1(N2CCCCC2)CCN(C(=O)c2cccn3c(=O)c4cc(Cl)ccc4nc23)CC1	40*	-1	29	1	7	-11	-2	-6
CCOC(=O)CNc1c(-c2ccc(O)cc2)nc2ccccn12	40*	0	14	-2	-6	-3	3	-1
Cc1nn(-c2ccccc2)c(C)c1/C=N/n1c(-c2ccccc2Br)n[nH]c1=S	1	-1	-10	0	-3	-3	.	.
CC(=O)NN1CCc2cc3ccc(C)cc3nc21	40*	-2	15	1	-1	3	-1	0
O=C1C(=O)N(c2ccccn2)C(c2cccc([N+](=O)[O-])c2)/C1=C(/O)c1ccc(Br)cc1 (stereo unspecified)	-1	-6	18	0	6	3	.	.
CC(OC(=O)c1ccc(Cl)c(S(=O)(=O)N2CCc3ccccc32)c1)C(=O)Nc1ncc(Cl)cc1Cl (stereo unspecified)	64*	0	3	-1	1	0	35*	24*
Cc1cc(C)c2cc(C#N)c(NCCNC(=S)NCCCN3CCOCC3)nc2c1	24	0	-1	2	6	-1	.	.
CN(C)CCCOc1ccc(-c2ccc3nncn3c2)cn1	4	-1	16	.	.	.	.	.
CCOc1c2ccc(C(=O)N[C@H](C)C3CCCCC3)cc2nn1CCOC	106*	-1	17	-3	-10	-9	78*	68*
CC(=O)C1(C)C(=O)N(c2ccc(C)cc2)C(=O)N1c1ccc(C)cc1 (stereo unspecified)	-2	-4	-3	.	.	.	.	.
Cc1ccc(Nc2cc(-c3ccccc3)nc3ncnn23)cc1	-20	-1	1	0	2	-1	.	.
CC(C)OCCCNC(=O)c1c(N)n(/N=C/c2cccs2)c2nc3ccccc3nc12	9	0	20	-1	-3	9	.	.
O=C(NNCc1ccccc1)c1ccccn1	3	0	16	.	.	.	.	.
COc1ccc(-n2c(N)c(C(=O)NCc3ccco3)c3nc4ccccc4nc32)c(OC)c1	60*	-5	4	-1	-55	-13	-1	-5
CCCc1cc(=O)oc2cc(C)cc(OCC(=O)NC3CC3)c12	93*	1	14	0	2	-2	1	2
O=C(Nc1ccc2c(c1)OCO2)C1Cc2c(-c3cccnc3)ccnc2O1 (stereo unspecified)	0	1	11	.	.	.	.	.
Nc1nc2c(c3c1c(=O)oc1ccccc13)CCCCC2	38*	-2	2	0	4	3	-11	-14
CCCCCc1nc2c(=O)n(C)c3ccccc3c2o1	-5	-3	3	-1	-2	1	.	.
CCCCS(=O)(=O)Nc1ccc2ncn(C)c(=O)c2c1	35*	-4	1	1	-2	-2	-3	-5
CCc1cc(=O)oc2cc(C)cc(OCC(C)=O)c12	77*	-1	12	-2	4	-2	56*	46*

Assay outcomes as filed in PubChem BioAssay.
